This note sets out measurements from PubChem BioAssay (Tox21).

Several values for one entry are separate records, joined by “and”; a condition that tells them apart may be missing. Equal entries are not always repeated. Records with an inconclusive call do not appear. Activity calls are given as the source filed them. Unless noted, calls come from the whole dose curve; as a rule, active = well fitted curve in the direction sought with a large enough effect in the repeat runs; inconclusive = weak or mixed curves; inactive = no such curve, though single readings can be large; an effect the other way counts as inactive or inconclusive.

Experiment [1] can be described thus: qHTS assay for small molecule agonists of the p53 signaling pathway (AID 651631; calls by dose curve; note: nearly all actives have a fitted effect of over 15% in size). The gist of the method:
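We treat p53RE-bla HCT-116 cells with compounds for 16 h at 37 °C, add LiveBLAzer B/G FRET substrate for 2 h at room temperature, and measure fluorescence intensity.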
(In general: Quantitative high-throughput screening tests each substance at several concentrations.)

Experiment [2] is described as follows: qHTS assay for small molecule agonists of the p53 signaling pathway - cell viability (AID 651633; calls by dose curve;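 note: p53RE-bla HCT reporter cells with a stable beta-lactamase p53 reporter; nearly all actives have a fitted effect of over 30% in size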). The gist of the method:
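Viability counter-read: CellTiter-Glo luminescence (30 min, room temperature) in the same p53RE-bla plates. These plates had been exposed to compounds for 16 h at 37 C.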

Experiment [3] in a line: qHTS assay for small molecules that induce genotoxicity in human embryonic kidney cells expressing luciferase-tagged ATAD5 - cell viability (AID 651634; calls by dose curve; note: nearly all actives have a fitted effect of over 25% in size). The gist of the method:
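Viability read: CellTiter-Fluor fluorescence, 30 min at 37C. Cells: HEK293T, luciferase-tagged ATAD5. Exposure: 15.5 hr, 37C, 5% CO2, compound or DMSO vehicle.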

Experiment [4] can be described thus: qHTS assay for small molecule disruptors of the mitochondrial membrane potential - cell viability (AID 720634; calls by dose curve;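 note: human HepG2 liver cancer cells; nearly all actives have a fitted effect of over 20% in size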). The procedure, abridged: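 HepG2, 1 hr compound, 37 C. ATP luminescence via CellTiter-Glo, 30 min RT, same well as m-MPI.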
Experiment [5] in a line: qHTS assay for small molecule disruptors of the mitochondrial membrane potential (AID 720635). Note: potency is the fitted concentration of half-maximal effect. The gist of the method: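 Mitochondrial membrane potential tracked with Mito-MPS dye, red aggregates (ex 540/em 590 nm) against green monomers (ex 490/em 535 nm). Compound treatment 1 hr at 37C, dye 30 min in HepG2.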
The nature of experiment [6]: qHTS assay to test for compound auto fluorescence at 590 nm (red) in HepG2 cells (AID 720674). The procedure, abridged: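 Red autofluorescence (Ex/Em 540/590 nm, Rose Bengal sodium equivalents) was measured in HepG2 cells, 2,000 per well in MEM plus 10% FBS, plated overnight at 37 C. Readings were taken 1 hr after adding 23 nL compound or DMSO, at 37 C and 5% CO2.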

Experiment [7] can be described thus: qHTS assay to test for compound auto fluorescence at 535 nm (green) in HepG2 cells (AID 720675).
Experiment [8] is described as follows: qHTS assay to test for compound auto fluorescence at 460 nm (blue) in HEK293 cells (AID 720678). The gist of the method:
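Blue read-out at excitation 405 nm and emission 460 nm follows overnight compound exposure of HEK293 cells at 37C in 5% CO2. Activity is given as auto fluorescence equivalency to triamterene.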

Experiment [9] in a line: qHTS assay to test for compound auto fluorescence at 590 nm (red) in HEK293 cells (AID 720679). The procedure, abridged:
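Red channel, Ex/Em 540/590nm; signal expressed as equivalency to Rose Bengal sodium. HEK293, 2,000 cells/well, 10% dialyzed FBS; 23 nL compound pinned after 4-5 hr attachment; overnight 37C/5% CO2 before reading.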

The nature of experiment [10]: qHTS assay to test for compound auto fluorescence at 460 nm (blue) in HEK293 cell free culture (AID 720681). The procedure, abridged: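 Blue fluorescence (Ex 405/Em 460 nm, triamterene-equivalent) was read immediately after pin transfer of compound or DMSO into medium (DMEM, 10% FBS) without cells.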
A short description of experiment [11]: qHTS assay to test for compound auto fluorescence at 535 nm (green) in HEK293 cell free culture (AID 720682). The gist of the method: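 Green-channel intensity (Ex/Em 485/535 nm) was recorded from compound-treated wells containing only DMEM with 10% FBS. Fluorescein provided the equivalency standard.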
Experiment [12] in a line: qHTS assay to test for compound auto fluorescence at 590 nm (red) in HEK293 cell free culture (AID 720683). The gist of the method: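 Red-channel autofluorescence of compounds in culture medium (DMEM, 10% FBS), no cells, measured at 540/590 nm. Rose Bengal sodium is the reference fluorophore for equivalence.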
Experiment [13] in a line: qHTS assay to test for compound auto fluorescence at 590 nm (red) in HepG2 cell free culture (AID 720684). The procedure, abridged: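 Plate contents were MEM with 10% FBS plus test compound or DMSO, no cells. Fluorescence was recorded with 540 nm excitation and 590 nm emission.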
Experiment [14] can be described thus: qHTS assay to test for compound auto fluorescence at 460 nm (blue) in HepG2 cell free culture (AID 720685). The procedure, abridged:
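Compound (23 nL) or DMSO pinned into cell-free MEM with 10% FBS; blue fluorescence read at 405/460 nm excitation/emission, expressed as auto-fluorescence equivalency to triamterene.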

The nature of experiment [15]: qHTS assay to test for compound auto fluorescence at 535 nm (green) in HepG2 cell free culture (AID 720686).
A short description of experiment [16]: qHTS assay to test for compound auto fluorescence at 460 nm (blue) in HepG2 cells (AID 720687). The procedure, abridged:
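Blue-channel autofluorescence (Ex/Em 405/460 nm, triamterene-equivalent) was measured after 1 hr compound exposure at 37 C, 5% CO2. Cells were HepG2, plated overnight at 37 C in MEM plus 10% FBS.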

The target of experiment [17] is Glucocorticoid receptor (Homo sapiens) (UniProt P04150). Kind of experiment: qHTS assay to identify small molecule agonists of the glucocorticoid receptor (GR) signaling pathway (AID 720691; active = well fitted activation curve with a large enough effect in the signal ratio in the repeat runs, not every such curve was filed as active; the % refers to the signal ratio). The conditions noted are these: GR-bla HeLa, beta-lactamase reporter ratio, 18 h; activation: at 62.4 µM (top of the series). The procedure, abridged:
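qHTS in GR-bla HeLa cells: 4 h settling at 37 C/5% CO2, 18 h compound incubation at 37 C, 2 h LiveBLAzer B/G FRET substrate at room temperature, fluorescence intensity measured.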

For experiment [18] the target is unchanged. Kind of experiment: qHTS assay to identify small molecule antagonists of the glucocorticoid receptor (GR) signaling pathway (AID 720692; active = well fitted inhibition curve with a large enough effect in the signal ratio in the repeat runs, not every such curve was filed as active; the % refers to the signal ratio). The gist of the method: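 Inhibition of glucocorticoid signalling is measured in HeLa cells with a GRE-controlled beta-lactamase reporter; cells are co-treated with compound and 5 nM dexamethasone (final) for 18 h before FRET substrate readout.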

Experiment [19] can be described thus: qHTS assay to test for compound auto fluorescence at 535 nm (green) in HEK293 cells (AID 720680).

Glucocorticoid receptor (Homo sapiens), sequence (P04150 whole entry, looked up): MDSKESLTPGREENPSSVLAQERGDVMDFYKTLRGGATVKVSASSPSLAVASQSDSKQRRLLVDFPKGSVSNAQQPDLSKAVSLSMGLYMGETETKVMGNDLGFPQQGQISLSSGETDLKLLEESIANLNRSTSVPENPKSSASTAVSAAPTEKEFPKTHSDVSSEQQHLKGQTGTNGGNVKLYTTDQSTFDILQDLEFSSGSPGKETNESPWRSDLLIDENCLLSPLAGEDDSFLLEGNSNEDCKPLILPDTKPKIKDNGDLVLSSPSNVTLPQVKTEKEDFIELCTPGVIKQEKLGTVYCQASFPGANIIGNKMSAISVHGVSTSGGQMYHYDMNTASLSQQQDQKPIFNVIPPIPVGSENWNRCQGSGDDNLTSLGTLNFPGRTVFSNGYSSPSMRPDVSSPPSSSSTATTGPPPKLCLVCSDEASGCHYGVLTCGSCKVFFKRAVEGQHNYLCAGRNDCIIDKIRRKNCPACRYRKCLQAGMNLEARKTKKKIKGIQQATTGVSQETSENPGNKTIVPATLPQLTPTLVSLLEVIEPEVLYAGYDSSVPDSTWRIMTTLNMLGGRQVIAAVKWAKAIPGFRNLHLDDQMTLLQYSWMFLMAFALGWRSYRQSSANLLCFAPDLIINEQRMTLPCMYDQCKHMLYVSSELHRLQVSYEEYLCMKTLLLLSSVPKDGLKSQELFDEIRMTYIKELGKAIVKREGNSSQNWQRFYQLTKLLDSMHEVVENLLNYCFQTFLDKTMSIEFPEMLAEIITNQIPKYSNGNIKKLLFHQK

Consider `CN(C)CCC(c1ccc(Cl)cc1)c1ccccn1` (centres undefined), for which the Potency entry in [1], in experiment [2], in experiment [3], in experiment [4], in [5] and in experiment [17] was “inactive” throughout. The Potency result in experiment [18] was “inactive”. Further, the molecule was classed as inactive in experiment [6], in experiment [7], in experiment [8], in [9], in [10] and in [11]. The molecule was classed as inactive in experiment [12], in [13], in [14], in experiment [15] and in [16].
Take `COc1ccc(Cl)cc1C(=O)NCCc1ccc(S(=O)(=O)NC(=O)NC2CCCCC2)cc1`: the Potency result in [1], in [2] and in experiment [4] was “inactive” each time. The molecule was called inactive in experiment [6], in experiment [7], in experiment [8], in experiment [9], in [19] and in [11]. The outcome in [12], in experiment [13], in [14], in experiment [15] and in experiment [16] was inactive.
In the case of `O=C(CC(C(=O)OC1CCCCC1)S(=O)(=O)O)OC1CCCCC1` (centres undefined), the Potency result in experiment [1], in experiment [2], in experiment [3], in experiment [4], in experiment [5] and in experiment [17] was “inactive” throughout. The Potency entry in experiment [18] was “inactive”. In addition, the molecule was classed as inactive in [7], in experiment [8], in experiment [9], in experiment [10], in experiment [11] and in experiment [12]. Further, the molecule was classed as inactive in experiment [13], in experiment [15] and in [16].
Regarding `CCCCN(CCCC)CCCC`, the Potency result in experiment [1], in [2], in [3], in experiment [17] and in [18] was “inactive” in each case. Moreover, the call in [6], in experiment [7], in experiment [8], in [9], in [19] and in [11] was inactive. For the same molecule, the result in [12], in [13], in experiment [14], in experiment [15] and in experiment [16] was inactive.
Regarding `O=S1(=O)CC=CC1`, the Potency result in experiment [1], in experiment [2], in experiment [4], in [5], in [17] and in [18] was “inactive” each time. The molecule was classed as inactive in experiment [6], in [7], in experiment [8], in experiment [9], in experiment [19] and in [11]. Moreover, the outcome in experiment [12], in experiment [13], in experiment [14], in experiment [15] and in [16] was inactive.
As to `CCCCCCCCCC`, the Potency entry in experiment [1], in experiment [2], in experiment [3], in [4] and in experiment [5] was “inactive” in each case. Further, the result in experiment [6], in experiment [7], in experiment [8], in experiment [9], in experiment [19] and in [10] was inactive. Further, the molecule was called inactive in experiment [11], in experiment [12], in [13], in [15] and in experiment [16].
With `OCCOCCN1CCN(C2=Nc3ccccc3Sc3ccccc32)CC1`, the Potency entry in [1], in [2], in experiment [3] and in [4] was “inactive” throughout. Also, the result in experiment [6], in experiment [7], in experiment [8], in [9], in experiment [19] and in experiment [10] was inactive. Further, the molecule was called inactive in experiment [11], in experiment [12], in [13], in [14], in experiment [15] and in [16].
Consider `Oc1cccc2ccccc12`, for which the Potency result in experiment [1], in [2], in experiment [3], in [17] and in experiment [18] was “inactive” each time. For the same molecule, the Potency in experiment [5] was 28 µM (active) and 19.3 µM (active). Further, the result in experiment [7], in experiment [8], in experiment [9], in experiment [19], in experiment [10] and in [11] was inactive. Moreover, the molecule was classed as inactive in experiment [12], in [13], in experiment [15] and in experiment [16].
